Results: PubChem BioAssay (NCATS)
Results filed as inconclusive are left out. Calls of active or inactive are those of the source. Calls come from the whole dose curve; as a rule, active = well fitted curve in the direction sought with a large enough effect; inconclusive = small, poorly fitted or top-dose-only effect, or another doubt; inactive = no such curve, though single readings can be large; an effect the other way counts as inactive or inconclusive.

Tested on: not listed separately
Assay: Validation qHTS assay for inhibitors of Activation Induced Cytidine Deaminase (AID): UDG Counterscreen signal (AID 1347427); note: 0% is about no effect
Details: biochemical UDG counterscreen, fluorescence signal; series mostly up to 115 µM; activity, negative = inhibition: at the top concentration
Procedure, shortened: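 Counterscreen read of UDG activity (2 U/mL, 4/3x) in the FRET deamination format with AID (1 uM, 4/3x), DJC20/DJC23 substrates (250 nM, 4x), 4 h at room temperature. NaOH stop, fluorescence at 560 ex/665 em.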

SMILES | activity, negative = inhibition
NC(N)=Nc1nc(CSCC/C(N)=N/S(N)(=O)=O)cs1 | 7.13% (inactive)
CCCNC(=O)NS(=O)(=O)c1ccc(Cl)cc1 | 10.7% (inactive)
Clc1ccc(C(c2ccc(Cl)cc2)n2cc[n+](CC(OCc3ccc(Cl)cc3Cl)c3ccc(Cl)cc3Cl)c2)cc1 (stereo not given) | -3.67% (inactive)
CCCCCN(C)CCC(O)(P(=O)(O)O)P(=O)(O)O | 3.43% (inactive)
O=c1cc(-c2ccc(O)cc2)oc2cc(O)cc(O)c12 | 2.06% (inactive)
CC/C(=C(\c1ccccc1)c1ccc(OCCN(C)C)cc1)c1ccccc1 | -1.71% (inactive)
CC(C)(C)c1ccc(C(O)CCCN2CCC(C(O)(c3ccccc3)c3ccccc3)CC2)cc1 (stereo not given) | -5.75% (inactive)

Target: Single-stranded DNA cytosine deaminase (Homo sapiens) (UniProt Q9GZX7)
Assay: Validation qHTS assay for inhibitors of Activation Induced Cytidine Deaminase (AID): AID signal (AID 1347429); note: potency is the fitted concentration of half-maximal effect; for activity change, negative = inhibition: % is set by controls: 0 for no effect and ±100 for the full control effect
Details: Recombinant AID, FRET ssDNA deamination with UDG, fluorescence; series mostly up to 115 µM; activity change, negative = inhibition: at the top concentration
Procedure, shortened: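 FRET deamination assay: 1 uM AID (4/3x stock) with UDG, compound up to 114 uM, then 250 nM DJC20/DJC23 substrate (4x stock) for 4 hr at room temperature. NaOH added, 30 min; fluorescence read 540/590 nm.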

Single-stranded DNA cytosine deaminase (Homo sapiens), sequence (Q9GZX7 whole entry, looked up): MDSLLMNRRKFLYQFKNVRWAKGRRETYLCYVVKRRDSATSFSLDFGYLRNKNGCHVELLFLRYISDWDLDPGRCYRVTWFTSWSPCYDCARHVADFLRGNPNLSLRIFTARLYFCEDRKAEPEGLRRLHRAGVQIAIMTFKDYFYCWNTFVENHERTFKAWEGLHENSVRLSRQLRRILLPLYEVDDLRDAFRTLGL

SMILES | activity change, negative = inhibition | Potency
NC(N)=Nc1nc(CSCC/C(N)=N/S(N)(=O)=O)cs1 | 15.1% (inactive) | 
CCCNC(=O)NS(=O)(=O)c1ccc(Cl)cc1 | 14.9% (inactive) | 
Clc1ccc(C(c2ccc(Cl)cc2)n2cc[n+](CC(OCc3ccc(Cl)cc3Cl)c3ccc(Cl)cc3Cl)c2)cc1 (stereo not given) | -4.96% (inactive) | 
CCCCCN(C)CCC(O)(P(=O)(O)O)P(=O)(O)O | 11.3% (inactive) | 
O=c1cc(-c2ccc(O)cc2)oc2cc(O)cc(O)c12 | 0.472% (inactive) | 
CC/C(=C(\c1ccccc1)c1ccc(OCCN(C)C)cc1)c1ccccc1 | 11.6% (inactive) | 
CC1(C)CCC2=C(O1)c1ccccc1C(=O)C2=O |  | 7.08 µM (active)
CC(C)(C)c1ccc(C(O)CCCN2CCC(C(O)(c3ccccc3)c3ccccc3)CC2)cc1 (stereo not given) | -1.19% (inactive) | 

Tested on: not listed separately
Assay: Primary qHTS for inhibitors of La Crosse Virus (LACV) - induced cell death in SH-SY5Y cells (AID 1508616);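 note: top concentration of the series differs between compounds; 0% = infected DMSO wells and 100% = uninfected DMSO wells; higher means more rescue of cells from virus-induced death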
Details: SH-SY5Y LACV cytopathicity rescue, ATP luminescence, 6 d; series mostly up to 4.29 µM; activity change: at the top concentration
Procedure, shortened: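 SH-SY5Y cells (6000/well) plated 24 h, then given compounds by pin transfer and LACV at 0.01 MOI for 6 days at 37C. Viability measured by ATPLite luminescence, normalized to infected DMSO and uninfected DMSO.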

SMILES | activity change | outcome
CC(=O)Oc1cc2c(s1)CCN(C(C(=O)C1CC1)c1ccccc1F)C2 (stereo not given) | 9.02% (inactive) | 
NC(N)=Nc1nc(CSCC/C(N)=N/S(N)(=O)=O)cs1 |  | inactive
CCCNC(=O)NS(=O)(=O)c1ccc(Cl)cc1 |  | inactive
Clc1ccc(C(c2ccc(Cl)cc2)n2cc[n+](CC(OCc3ccc(Cl)cc3Cl)c3ccc(Cl)cc3Cl)c2)cc1 (stereo not given) | -12.1% [at 9.63 µM] (inactive) | 
CCCCCN(C)CCC(O)(P(=O)(O)O)P(=O)(O)O | 6.33% [at 9.63 µM] (inactive) | 
O=c1cc(-c2ccc(O)cc2)oc2cc(O)cc(O)c12 | 12.6% [at 9.63 µM] (inactive) | 
CCN(CC)CCNC(=O)c1ccc(N)cc1 |  | inactive
CC/C(=C(\c1ccccc1)c1ccc(OCCN(C)C)cc1)c1ccccc1 |  | inactive
CC(C)(C)c1ccc(C(O)CCCN2CCC(C(O)(c3ccccc3)c3ccccc3)CC2)cc1 (stereo not given) |  | inactive

Target: Calcium and integrin-binding protein 1 (Homo sapiens) (UniProt Q99828)
Assay: Validation qHTS for Identification of Calcium Integrin Binding protein 1 (CIB1) Competitor (AID 1508618); note: % is set by controls: 0 for no effect and ±100 for the full control effect
Details: CIB1-GST / FITC-alphaIIb peptide fluorescence polarization; series mostly up to 114 µM; activity change, negative = inhibition: at the top concentration
Procedure, shortened: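 Fluorescence polarization with 1 uM CIB1-GST and 100 nM FITC-alphaIIb peptide in HEPES pH 7.4, NaCl, 5 mM CaCl2, Tween20. Compounds at up to 114 uM final, preincubated with protein 15 min; read after 15 min more at RT.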

Calcium and integrin-binding protein 1 (Homo sapiens), sequence (Q99828 whole entry, looked up): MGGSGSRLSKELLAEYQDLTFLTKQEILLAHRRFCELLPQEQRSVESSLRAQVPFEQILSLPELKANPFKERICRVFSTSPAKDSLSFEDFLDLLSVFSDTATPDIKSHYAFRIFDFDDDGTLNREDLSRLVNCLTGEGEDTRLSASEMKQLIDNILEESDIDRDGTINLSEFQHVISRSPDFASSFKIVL

SMILES | activity change, negative = inhibition
NC(N)=Nc1nc(CSCC/C(N)=N/S(N)(=O)=O)cs1 | 2.6% (inactive)
CCCNC(=O)NS(=O)(=O)c1ccc(Cl)cc1 | 15% (inactive)
Clc1ccc(C(c2ccc(Cl)cc2)n2cc[n+](CC(OCc3ccc(Cl)cc3Cl)c3ccc(Cl)cc3Cl)c2)cc1 (stereo not given) | 77.6% (inactive)
O=c1cc(-c2ccc(O)cc2)oc2cc(O)cc(O)c12 | 2.43% (inactive)
CCN(CC)CCNC(=O)c1ccc(N)cc1 | 5.78% (inactive)
CC1(C)CCC2=C(O1)c1ccccc1C(=O)C2=O | 1.29% (inactive)
CC(C)(C)c1ccc(C(O)CCCN2CCC(C(O)(c3ccccc3)c3ccccc3)CC2)cc1 (stereo not given) | 4.66% (inactive)

Target: Calcium and integrin-binding protein 1 (Homo sapiens) (UniProt Q99828)
Assay: Primary qHTS for Identification of Calcium Integrin Binding Protein 1 (CIB1) Competitor (AID 1508620); note: potency is the fitted concentration of half-maximal effect;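 for activity change, negative = inhibition: GST tagged CIB1 binding a fluorescein labelled alphaIIb integrin peptide tracer; top concentration of the series differs between compounds; % is set by controls: 0 for no effect and ±100 for the full control effect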
Details: CIB1-GST / FITC-alphaIIb peptide fluorescence polarization; series mostly up to 57.7 µM; activity change, negative = inhibition: at the top concentration
Procedure, shortened: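 Fluorescence polarization competition: CIB1-GST (1 uM final) preincubated with compound 15 min at room temperature, then FITC-labeled alphaIIb peptide (100 nM final) added for another 15 min. Polarization read at Ex 480/Em 540.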

SMILES | Potency | activity change, negative = inhibition
O=C(Nc1ccccc1-c1cn2c(CN3CCNCC3)csc2n1)c1cnc2ccccc2n1 | inactive | 
Cc1ccc(C(=O)Nc2cccc(C(F)(F)F)c2)cc1Nc1nc(-c2cccnc2)nc2c1cnn2C |  | 3.25% (inactive)
CC(=O)Oc1cc2c(s1)CCN(C(C(=O)C1CC1)c1ccccc1F)C2 (stereo not given) |  | -6.16% (inactive)
C=C1C(=O)[C@@]23C(CC[C@@H]1[C@H]2O)[C@@]12CO[C@]3(O)[C@@H](O)[C@@H]1C(C)(C)CC[C@@H]2O (stereo not given in full) | 44.7 µM (active) | 
N#Cc1ccc(NC(=O)Nc2ccccc2Br)c2n[nH]nc12 |  | -7.08% (inactive)
NC(N)=Nc1nc(CSCC/C(N)=N/S(N)(=O)=O)cs1 |  | 2.35% [at 114 µM] (inactive)
CCCNC(=O)NS(=O)(=O)c1ccc(Cl)cc1 | inactive | 
Clc1ccc(C(c2ccc(Cl)cc2)n2cc[n+](CC(OCc3ccc(Cl)cc3Cl)c3ccc(Cl)cc3Cl)c2)cc1 (stereo not given) |  | -3.82% (inactive)
CCCCCN(C)CCC(O)(P(=O)(O)O)P(=O)(O)O |  | 3.53% (inactive)
CCNc1cc(NC2CCC(O)CC2)nc(Nc2ccc3c(ccn3Cc3ccccc3)c2)n1 (stereo not given) |  | 3.17% (inactive)
COc1ccc(-c2coc3cc(O)cc(O)c3c2=O)cc1 |  | 0.658% (inactive)
Nc1ncnc2ccccc12 |  | 1.15% (inactive)
CS(=O)(=O)N(Cc1ccco1)CC(O)Cn1c2ccccc2c2ccccc21 (stereo not given) | inactive | 
CC(C)(C)OC(=O)N[C@H]1CCCCCC=C[C@@H]2C[C@@]2(C(=O)NS(=O)(=O)C2CC2)NC(=O)[C@@H]2C[C@@H](OC(=O)N3Cc4cccc(F)c4C3)CN2C1=O |  | -3.43% [at 114 µM] (inactive)
NS(=O)(=O)c1cccc2c1C(=O)c1cccc(O)c1C2=O |  | -10.2% (inactive)
O=C(NCc1ccncc1)C12C[C@H]3C[C@@H](C1)CC(c1ccc(Cl)cc1)(C3)C2 |  | 2.24% (inactive)
O=C(O)c1ccc(-c2c[nH]c3ncc(-c4ccccc4)cc23)cc1C1CCCC1 |  | -11.1% (inactive)

SMILES | Potency | activity change, negative = inhibition
CC(=O)OC1C(C)OC(Oc2c(-c3ccc(O)cc3)oc3cc(O)cc(O)c3c2=O)C(O)C1OC(C)=O (stereo not given) |  | -4.5% (inactive)
O=c1cc(-c2ccc(O)cc2)oc2cc(O)cc(O)c12 |  | -4.64% (inactive)
CCN(CC)CCNC(=O)c1ccc(N)cc1 | inactive | 
O=C(Nc1c(Cl)cncc1Cl)c1ccc(OC(F)F)c(OCC2CC2)c1 |  | -1.5% (inactive)
N#CC1(c2ccc(NC(=O)c3cccnc3NCc3ccncc3)cc2)CCCC1 |  | -0.316% (inactive)
CC1(C)CCC2=C(O1)c1ccccc1C(=O)C2=O |  | -1.26% (inactive)
Nc1ncnc2c1nc(Cl)n2[C@@H]1O[C@H](CO)[C@@H](O)[C@@H]1O |  | -0.835% (inactive)
CC(C)(C)COc1ccc(-n2cc(C(=O)O)cn2)cc1C#N |  | -9.34% (inactive)
COc1cccc([C@@H](C)NCCCc2ccccc2Cl)c1 |  | -19.5% (inactive)
O=C(Nc1cc(Cl)cc2c1[nH]c1cnccc12)c1cccnc1 |  | -1.87% (inactive)
NC(=O)[C@@H](CCC(F)(F)F)N(Cc1ccc(-c2ncon2)cc1F)S(=O)(=O)c1ccc(Cl)cc1 |  | -0.533% (inactive)
O=C1C(Cl)=C(NCCN2CCOCC2)C(=O)c2ncccc21 |  | -6.93% (inactive)
O=c1cc(-c2cccc3c2Sc2ccccc2S3)oc(N2CCOCC2)c1 |  | -1.47% (inactive)
NC(=O)c1ccc2nc(-c3ccc(Oc4ccc(Cl)cc4)cc3)[nH]c2c1 | inactive | 
CC(C)(C)c1ccc(C(O)CCCN2CCC(C(O)(c3ccccc3)c3ccccc3)CC2)cc1 (stereo not given) |  | 2.42% [at 114 µM] (inactive)
O=C(O)C(O)Cc1ccc(O)c(O)c1 (stereo not given) |  | -17.3% (inactive)
C[C@H](NC(=O)C(=O)Nc1ccccc1C(C)(C)C)C(=O)N[C@@H](CC(=O)O)C(=O)COc1c(F)c(F)cc(F)c1F |  | -3.57% (inactive)
